Assay results taken from the supplement of paper PMC8047044.

The molecules below were run on Neuro-2a (assay: neurite formation score, plate-normalized to DMSO control mean 5.04 (score (0-8 scale)); higher = more or longer neurites). Conditions: 1 µM.
Experimental: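 Neuro-2a mouse neuroblastoma cells in PLL-coated 96-well plates were pre-treated for 1 h in DMEM(+) with each kinase inhibitor at 1 µM, then switched to serum-free DMEM(-) with inhibitor to induce neurite outgrowth and fixed about 2-3 h later. Three blinded observers scored neurite formation from 0 (no neurites) to 8 (long neurites on almost all cells).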
For `C=CC(=O)Nc1cccc(Nc2nc(Nc3ccc(NC4CN(CCF)C4)cc3OC)ncc2C(F)(F)F)c1`, the neurite formation score was 4.88.
`COc1cc2ncnc(Nc3cccc(Br)c3)c2cc1OC` gave a neurite formation score of 4.14.
Work on `C[C@H]1[C@H](C)CC[C@]2(C(=O)O)CC[C@]3(C)C(=CC[C@@H]4[C@@]5(C)C[C@@H](O)[C@H](O)[C@@](C)(CO)[C@@H]5CC[C@]43C)[C@H]12` [Asiatic acid] yielded a neurite formation score of 4.21.
Work on `Cc1[nH]c(/C=C2\C(=O)Nc3ccccc32)c(C)c1CCC(=O)O` [TSU-68 (SU6668,Orantinib)] yielded a neurite formation score of 4.57.
`NC1(Cc2ccc(Cl)cc2)CCN(c2ncnc3[nH]ccc23)CC1` was tested, and the neurite formation score was 5.63.
With `CCS(=O)(=O)N1CC(CC#N)(n2cc(-c3ncnc4[nH]ccc34)cn2)C1` the neurite formation score was 4.02.
`Cc1cc(C)nc(NS(=O)(=O)c2ccc(NC(=S)NC(=O)COc3ccc(Br)cc3Cl)cc2)n1` showed a neurite formation score of 3.9.
For `NCC(=O)Nc1ccc(-n2nc(C(F)(F)F)cc2-c2ccc3c(ccc4ccccc43)c2)cc1`, the neurite formation score was 5.57.
`CN1CCN(c2ccc3nc(-c4c(N)c5c(F)cccc5[nH]c4=O)[nH]c3c2)CC1` [Dovitinib (TKI-258, CHIR-258)] showed a neurite formation score of 4.88.
With `CC(C)n1nc(-c2ccc3oc(N)nc3c2)c2c(N)ncnc21` the neurite formation score was 3.96.
`CCCCOc1c(C(=O)c2c(F)cc(C)cc2F)c[nH]c2nncc1-2` gave a neurite formation score of 5.29.
For `Cc1nc2c(-c3cnc(N)nc3)nc(N3CCOCC3)nc2n1C(C)C`, the neurite formation score was 4.02.
In the case of `C[C@]1(O)C[C@@H](c2nc(-c3ccc4ccc(-c5ccccc5)nc4c3)c3c(N)nccn32)C1` [Linsitinib], the neurite formation score was 4.9.
